mIDH1 inhibitor = qHTS for Inhibitors of mutant isocitrate dehydrogenase 1 (IDH1): qHTS | Isocitrate dehydrogenase [NADP] cytoplasmic (Homo sapiens), O75874 | IDH1-R132H enzyme, NADPH consumption, diaphorase/resazurin fluorescence | Potency, µM (series often up to 76.6 µM), inactives show at the highest dose activity change, negative = inhibition, usual class: inhibitors | 390,000 tested, 0.093% active | AID 602179, 2012; further: potency means the concentration at half of the fitted maximal effect; on the % scale 0 is the no-effect control and ±100 the full control effect; nearly all actives have a fitted effect of over 65% in size
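IDH1-R132H (0.5 ug/mL dispensed) in pH 7.5 Tris buffer was preincubated 30 min with compound, then given a substrate mix of 0.016 mM NADPH and 2 mM alpha-KG for 80 min at room temperature; remaining NADPH was read by diaphorase/resazurin fluorescence.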
Giardia killer = Small Molecules that selectively kill Giardia lamblia: qHTS; 340,000 tested, 0.15% active; activity change, % at 7.66 µM, hits read low; Giardia lamblia trophozoite viability; in the data active means activity change below about -80%; inconclusive means between about -30% and that limit;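 further: parasites exposed to compound for two days anaerobically before the ATP read; on the % scale 0 is the no-effect control and ±100 the full control effect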
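Trophozoite viability was measured as ATP-dependent luminescence, read 15-30 min after reagent addition. Before that, parasites at 100 cells/well were exposed to compounds for 48 h, anaerobically, at 37 deg C.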
IL2 activator = qHTS of IL-2 Activators | activation, % (series mostly up to about 46 µM) | 360,000 tested, 0.065% active | IL-2 activation reporter assay, cell-based qHTS; stimulated with anti-CD3/CD4/CD28 beads; in transgenic mouse T cells; in the data active means activation above about 50%; inconclusive means mostly about 30% to 49%; further: 0% is about no effect
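Unstimulated transgenic mouse T cells preincubated 60 min with compound, then stimulated with anti-CD3/anti-CD4-coated beads plus anti-CD28 for 18 h at 37 degrees C. IL-2 response read as EGFP and DsRed fluorescence by plate cytometry.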
TrxR1 inh = qHTS Assay for Inhibitors of Mammalian Selenoprotein Thioredoxin Reductase 1 (TrxR1): qHTS; 390,000 tested, 1% active; recombinant rTrxR1, NADPH fluorescence consumption, selenite substrate; Potency, µM (titrated, usually from 114 µM), inactives show at the top dose activity change, negative = inhibition, actives largely listed as inhibitors; AID 588453, 2011; Thioredoxin reductase 1, cytoplasmic (Rattus norvegicus), O89049; further: potency means the concentration at half of the fitted maximal effect; on the % scale 0 is the no-effect control and ±100 the full control effect; nearly all actives have a fitted effect of over 65% in size
Target sequence (O89049 whole entry, looked up): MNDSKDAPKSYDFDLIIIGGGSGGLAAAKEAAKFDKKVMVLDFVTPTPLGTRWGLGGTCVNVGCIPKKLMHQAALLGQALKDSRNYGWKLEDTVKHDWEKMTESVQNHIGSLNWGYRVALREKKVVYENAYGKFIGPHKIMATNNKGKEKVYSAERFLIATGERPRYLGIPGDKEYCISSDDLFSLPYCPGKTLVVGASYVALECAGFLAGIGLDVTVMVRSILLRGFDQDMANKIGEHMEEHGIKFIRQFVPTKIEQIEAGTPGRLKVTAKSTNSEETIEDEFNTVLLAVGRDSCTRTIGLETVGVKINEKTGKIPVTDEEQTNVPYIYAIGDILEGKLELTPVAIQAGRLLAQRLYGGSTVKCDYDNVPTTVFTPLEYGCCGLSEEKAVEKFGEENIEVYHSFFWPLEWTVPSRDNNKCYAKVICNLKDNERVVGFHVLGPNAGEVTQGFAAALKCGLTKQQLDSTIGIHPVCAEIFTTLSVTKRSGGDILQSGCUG
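Rat TrxR1 (90 nM in the dispensed reagent) was pre-reduced with 400 uM NADPH for 5 min at room temperature, then incubated with compound for 15 min. After 400 uM selenite was added, NADPH fluorescence (Ex 340/Em 450 nm) was followed for 8 min.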
BRCA1 expr up = qHTS Assay to Identify Small Molecule Activators of BRCA1 Expression | MCF7-BRCA1-FFLuc reporter, luminescence, 48 h; response scale: scaled: vehicle 0%, 10 µM genistein 100% | Potency, µM (series often up to 46.1 µM), for inactives: top-dose activation, most hits filed as activators | 380,000 tested, 1.1% active | AID 624202, 2012; further: potency means the concentration at half of the fitted maximal effect; nearly all actives have a fitted effect of over 80% in size
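Compounds are tested at multiple concentrations on MCF7 BRCA1-luciferase reporter cells seeded at 2000 per well; after 48 h, a single luminescence end-point is taken and curves fitted to the normalized data.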
TrxR1 substrate = qHTS Assay for Substrates of Mammalian Selenoprotein Thioredoxin Reductase 1 (TrxR1): qHTS. Thioredoxin reductase 1, cytoplasmic (Rattus norvegicus), O89049. purified TrxR1 substrate turnover, NADPH consumption readout. Potency, µM (titrated, usually from 114 µM), for the others: at the highest dose activity change, negative = substrate turnover. 390,000 tested, 0.01% active. AID 588456, 2011; further: potency means the concentration at half of the fitted maximal effect; on the % scale 0 is the no-effect control and ±100 the full control effect; nearly all actives have a fitted effect of over 50% in size
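Rat TrxR1, dispensed at 90 nM, was prereduced with 400 uM NADPH (final) for 5 min at ~22 deg C, then incubated with compound 15 min before 400 uM selenite. A first-read NADPH fluorescence drop versus no-compound background flagged substrates.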
An asterisk follows results filed as active; ? = inconclusive; . = no result given; [ ] = remark or other dose. This is a sample that favours compounds with a hit; in the whole collection about 2.2% have one here. Unless noted, the call rests on the fitted dose curve; in most records, active means well fitted curve in the direction sought with a large enough effect; inconclusive means small, poorly fitted or top-dose-only effect, or another doubt; inactive means no such curve, though single readings can be large; an effect the other way counts as inactive or inconclusive.

SMILES | mIDH1 inhibitor | Giardia killer | IL2 activator | TrxR1 inh | BRCA1 expr up | TrxR1 substrate
CCS(=O)(=O)N1CCCc2cc(C(=O)Nc3cc([N+](=O)[O-])ccc3C)ccc21 | -1% | . | . | 14% | 0% | -4%
COc1ccc(Nc2nc(N)nc(COc3ccc(OC)cc3)n2)cc1 | 2% | 3 | -2 | 6% | 11% | 5%
COc1ccc(NC(=O)Nc2ccc3[nH]ccc3c2)cc1 | -3% | -28 | 2 | -3%[57.1 µM] | 3.2µM* | 3%[57.1 µM]
Cc1c(Cl)cnc(NC(=O)COC(=O)/C=C/c2ccco2)c1Cl | 3% | -17 | 3 | 16µM* | 0% | 0%
CC(=O)c1ccc(NC(=O)NCCc2c[nH]c3ccccc23)cc1 | -1% | . | . | 14% | . | 0%
COCC(=O)n1nc(-c2ccccc2)nc1NCc1cccs1 | 2% | -1 | -1 | 15%[57.1 µM] | 10µM* | 10%[57.1 µM]
CCN(CC)c1ccc(/C=C(/C#N)C(=O)NCc2ccccc2)o1 | 0% | -8 | 29 | ? | 10µM* | -18%
Cc1cn2c(=O)cc(COC(=O)c3cccc(NC(=O)COc4ccccc4Cl)c3)nc2s1 | 2% | . | . | 3%[57.1 µM] | . | -2%[57.1 µM]
CCN(Cc1ccncc1)C(=O)c1cc(COc2ccc(C)c(C)c2)on1 | -8% | 1 | -2 | 15% | 2% | -1%
COC(=O)[C@H](Cc1ccccc1)N(Cc1ccc(C)cc1)S(C)(=O)=O | . | . | . | 16% | . | -4%
COc1ccc(/C=C2\C(=O)ON=C2c2ccccc2)cc1OC | 7% | -12 | 0 | 32µM* | 6% | 11%
O=C(c1ccccc1)c1ccccc1N1C(=O)C=CC1=O | 6% | 0 | 0 | 2.2µM* | -17% | 13%[57.1 µM]
Cc1ccc(CNC(=O)CCCn2c(=O)c3ccccc3n(CC(=O)Nc3ccc(C)c(C)c3)c2=O)cc1 | 13% | . | . | 7% | 19% | 0%
CCOc1ccc(Nc2cc(C)nc(N3CCOCC3)n2)cc1 | 1% | 7 | 1 | -5% | 12% | -3%
Cc1cc(F)ccc1S(=O)(=O)NCC(c1ccco1)S(=O)(=O)c1cccs1 (configuration not stated) | 19% | . | . | 1.1µM* | . | 6%[57.1 µM]
CC(=O)Nc1ccn(C2OC(C(COC(C)=O)NC(=O)C3CCCN3C(=O)OC(C)(C)C)C(OC(C)=O)C2OC(C)=O)c(=O)n1 (configuration not stated) | . | 3 | . | 7% | . | -5%
S=C(NCc1cccc(Cl)c1)NCc1ccco1 | 7% | -11 | -4 | -7% | 9% | 2%
CC(=O)OCCNc1cc(SCc2ccco2)c2nonc2c1[N+](=O)[O-] | 6% | 10 | -1 | 22µM* | -82% | -9%
Cc1ccc(C(=O)Nc2nc(-c3ccc4c(c3)OCCO4)cs2)o1 | -2% | . | 0 | . | 8.9µM* | .
C=C1C(=O)C23C(O)C1CCC2C12CCCC(C)(COC(C)=O)C1C(O)C3(O)OC2 (configuration not stated) | 3% | -7 | -1 | 7.1µM* | -89% | -7%
Cc1ccc(S(=O)(=O)C2CS(=O)(=O)CC2O)cc1 (configuration not stated) | 2% | -8 | 0 | 14% | -1% | 9%
COC(=O)Cc1c(C)c2cc3c(c(C)c2oc1=O)OCN(CCc1ccc(OC)cc1)C3 | -5% | . | . | 79µM* | . | 351%
Cc1[nH]n(-c2ccccc2)c(=O)c1-c1ccc(Cl)cc1 | 6% | -21 | 1 | 1% | -7% | 2%
CN(CCO)c1cc(N2CCCCC2)c2nonc2c1[N+](=O)[O-] | 4% | -11 | -1 | 45µM* | -34% | -18%
CC(C)(C)n1ncc2c(=O)n(Cc3c(F)ccc(Cl)c3Cl)cnc21 | . | . | . | 21% | . | 4%
SMILES | mIDH1 inhibitor | Giardia killer | IL2 activator | TrxR1 inh | BRCA1 expr up | TrxR1 substrate
N#Cc1c(N2CCSCC2)nsc1-c1ccccc1Cl | -3% | -8 | -3 | 3% | 11µM* | 1%
CC(=O)c1ccc(-c2ccc(C(=O)N3CCCc4ccccc43)o2)cc1 | 11% | -9 | 2 | 22%[57.1 µM] | ? | 6%[57.1 µM]
Cc1cc(C)c2c(N)c(C(=O)NNC(=O)c3ccccc3)sc2n1 | 5% | -21 | -1 | 17% | 8.9µM* | 31%
O=C1CC(Nc2ccc(N3CCOCC3)cc2)C(=O)N1c1ccccc1 (configuration not stated) | 2% | -6 | -1 | ? | -6% | 13%
COCCn1c(C)cc(O)c(C(c2cccc(F)c2)N2CCN(c3ccccc3)CC2)c1=O (configuration not stated) | -14% | . | . | ? | . | 8%[57.1 µM]
CC(C)(C)c1ccccc1NC(=O)c1cnn2c(C(F)F)cc(-c3ccccc3)nc12 | 7% | . | . | 5% | 9% | 103%
Cc1ccc(N2CCN(C(=O)c3ccccc3NC(=O)/C=C\C(=O)O)CC2)cc1 | 1% | -8 | -2 | 50µM* | 23% | 1%
Cc1cccn2c(=O)c(C(=O)NCc3ccccc3Cl)c(O)nc12 | -3% | . | . | 8% | . | -1%
COc1ccccc1NC(=O)C(=O)/C=C(\O)c1ccccc1 | -8% | -27 | -1 | ? | 2.8µM* | -11%[57.1 µM]
C(=N\NCc1ccccc1)/c1ccc2nccnc2c1 | -2% | 2 | 1 | 14% | 4.5µM* | -3%
O=C(CCS(=O)(=O)c1ccc(Br)cc1)Nc1cc(F)ccc1F | 1% | 9 | 5 | 35µM* | -36% | -1%
O=C(CSc1nnc(-c2cccnc2)o1)Nc1cccc(F)c1 | 17% | -27 | -1 | -4%[57.1 µM] | 10µM* | -4%[57.1 µM]
CS(=O)(=O)c1ccc(C(=O)OCC(=O)NC2CCS(=O)(=O)C2)cc1[N+](=O)[O-] (configuration not stated) | 1% | 18 | 1 | 7.9µM* | 4% | 4%
Fc1ccc(-c2cn3cc(Cc4ccc(Cl)cc4)sc3n2)cc1 | -12% | . | . | 13% | 4.5µM* | 1%
Cc1ccccc1NC(=O)c1nc(S(=O)(=O)Cc2ccccc2F)ncc1Cl | . | . | . | 3.5µM* | 0% | 19%
CCn1nc(C)c2c(-c3ccccc3)cc(=O)n(C(C)C(=O)NCCc3ccc(OC)c(OC)c3)c21 (configuration not stated) | 12% | . | . | 16%[57.1 µM] | . | 1%[57.1 µM]
COc1ccc(CC(=O)Nc2ccc(-c3nc4ccccc4s3)c(C)c2)cc1OC | 2% | . | . | 12%[57.1 µM] | . | 3%[57.1 µM]
CC(=O)NC(c1ccc(C)cc1)c1cc([N+](=O)[O-])c2cccnc2c1O (configuration not stated) | -16% | 7 | 1 | -2%[57.1 µM] | -106% | -3%[57.1 µM]
COc1ccccc1CCNC(=O)c1ccc(Br)s1 | 0% | -25 | 1 | 24% | 8.9µM* | 3%
COc1ccc(-c2noc(-c3ccc(NCCc4ccccc4)c([N+](=O)[O-])c3)n2)cc1OC | 14% | . | . | -1% | 12% | 0%
Nc1ccc2c(c1)C(=O)C(=O)c1ccccc1-2 | 11% | 12 | -1 | 6.3µM* | -93% | 4µM*
